In PMC5540273 (PLoS ONE, 2017):

Legend:
Settings in all cases: concentration: 1 μM, replicates: in singlicate; n = 1
EPHA7 = system: EPHA7
EPHA8 = system: EPHA8
EPHB1 = system: EPHB1
EPHB2 = system: EPHB2
EPHB3 = system: EPHB3
EPHB4 = system: EPHB4
EPHB6 = system: EPHB6
ERBB2 = system: ERBB2
ERBB3 = system: ERBB3
ERBB4 = system: ERBB4
ERK1 = system: T1, ERK1
T1 construct: gene MAPK3

ERK2 = system: T2, ERK2
T2 construct: gene MAPK1

ERK3 = system: T3, ERK3
T3 construct: gene MAPK6

ERK4 = system: T4, ERK4
T4 construct: gene MAPK4

ERK5 = system: T5, ERK5
T5 construct: gene MAPK7

ERK8 = system: T6, ERK8
T6 construct: gene MAPK15

ERN1 = system: ERN1
FAK = system: T7, FAK
T7 construct: gene PTK2

FER = system: FER
FES = system: FES
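Further: KINOMEscan kinase panel screen.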

| SMILES | %Inh (EPHA7) [%] | %Inh (EPHA8) [%] | %Inh (EPHB1) [%] | %Inh (EPHB2) [%] | %Inh (EPHB3) [%] | %Inh (EPHB4) [%] | %Inh (EPHB6) [%] | %Inh (ERBB2) [%] | %Inh (ERBB3) [%] | %Inh (ERBB4) [%] | %Inh (ERK1) [%] | %Inh (ERK2) [%] | %Inh (ERK3) [%] | %Inh (ERK4) [%] | %Inh (ERK5) [%] | %Inh (ERK8) [%] | %Inh (ERN1) [%] | %Inh (FAK) [%] | %Inh (FER) [%] | %Inh (FES) [%] |
| --- | --- | --- | --- | --- | --- | --- | --- | --- | --- | --- | --- | --- | --- | --- | --- | --- | --- | --- | --- | --- |
| Cc1ccc(S(=O)(=O)Nc2ccc(Nc3nccc(Nc4cccc5[nH]ncc45)n3)cc2)cc1 [GSK581271] | 12 | 30 | 29 | 0 | 3 | 26 | 31 | 14 | 0 | 39 | 0 | 0 | 0 | 5 | 0 | 28 | 0 | 0 | 7 | 0 |
| O=C(Nc1cccc(Oc2ccc3nc(NC(=O)C4CC4)cn3n2)c1)c1ccccc1C(F)(F)F | 0 | 29 | 6 | 19 | 7 | 10 | 31 | 25 | 52 | 20 | 0 | 0 | 0 | 0 | 0 | 20 | 0 | 9 | 0 | 22 |
| COc1cc(Nc2nccc(N3CCC(NC(=O)Nc4cccc(C(C)=O)c4)C3)n2)cc(OC)c1OC (stereo not shown) [GSK1379753] | 11 | 16 | 18 | 0 | 13 | 6 | 88 | 2 | 0 | 19 | 0 | 0 | 9 | 15 | 0 | 0 | 5 | 0 | 22 | 0 |
| FC(F)(F)c1ccc(/C=C/c2cncnc2Nc2ccc3[nH]c(Cc4ccccc4)nc3c2)cc1 [GW709199] | 0 | 1 | 9 | 7 | 5 | 37 | 0 | 69 | 69 | 72 | 0 | 0 | 0 | 9 | 12 | 21 | 0 | 21 | 0 | 38 |
| Cc1ccc(C)c(NC(=O)NC2CCN(c3ccnc(Nc4ccc(F)cc4)n3)C2)c1 (stereo not shown) [GSK1379720] | 0 | 0 | 0 | 16 | 8 | 6 | 24 | 43 | 11 | 47 | 35 | 0 | 0 | 12 | 0 | 0 | 3 | 0 | 2 | 0 |
| COC(=O)Nc1nc2ccc(Oc3ccc(NC(=O)Nc4cc(C(F)(F)F)ccc4F)cc3)cc2n1C.Cl [GW692089] | 72 | 91.5 | 35 | 43 | 17 | 48 | 67 | 28 | 29 | 4 | 0 | 0 | 0 | 0 | 0 | 72 | 0 | 0 | 21 | 3 |
| Cl.Cl.NCC(NC(=O)c1cc(-c2ccccc2)c(-c2ccnc3[nH]ccc23)s1)c1ccccc1 (stereo not shown) [GSK1321561] | 11 | 50 | 16 | 0 | 7 | 19 | 2 | 58 | 0 | 49 | 6 | 16 | 0 | 8 | 0 | 0 | 0 | 0 | 36 | 0 |
| CN(c1ccc(NC(=O)Nc2cc(C(F)(F)F)ccc2F)cc1)c1ccnc(Nc2ccc(S(N)(=O)=O)cc2)n1 [GW809893] | 97.9 | 99.9 | 97.5 | 95.7 | 50 | 95 | 98.8 | 0 | 35 | 0 | 0 | 0 | 0 | 0 | 79 | 98.6 | 5 | 98.8 | 84 | 72 |
| O=C(O)C(F)(F)F.O=C(O)C(F)(F)F.O=c1[nH]ccc2nc(N[C@@H]3CCCNC3)nc(Nc3ccc(S(=O)(=O)N4CCOCC4)cc3)c12 [GSK2177277] | 58 | 39 | 31 | 0 | 15 | 21 | 30 | 2 | 45 | 12 | 59 | 72 | 100 | 100 | 58 | 99.2 | 60 | 86 | 95.4 | 68 |
| NCCCC(NC(=O)c1cc(Br)c(-c2ccnc3[nH]ccc23)s1)c1ccccc1.O=C(O)C(F)(F)F.O=C(O)C(F)(F)F (stereo not shown) [GSK1287544] | 8 | 7 | 30 | 0 | 0 | 15 | 0 | 0 | 0 | 15 | 12 | 22 | 0 | 0 | 0 | 43 | 22 | 0 | 0 | 1 |
| Cc1cccc(NC(=O)Nc2ccc(Oc3ncnc4ccn(C)c34)cc2)c1 | 18 | 0 | 6 | 0 | 21 | 0 | 91 | 49 | 0 | 12 | 0 | 20 | 0 | 0 | 0 | 12 | 0 | 5 | 0 | 0 |
| COc1cccc(C(=O)Nc2cccc(Oc3ccc4nc(NC(=O)C5CC5)cn4n3)c2)c1 | 5 | 98.4 | 87 | 94.5 | 0 | 85 | 98.5 | 4 | 10 | 6 | 4 | 6 | 0 | 0 | 0 | 14 | 0 | 1 | 0 | 0 |
| Cc1ccc(C(=O)Nc2ccc(Nc3ccnc4cc(-c5nccs5)ccc34)cc2O)cc1.Cl [GW494702] | 0 | 0 | 11 | 21 | 20 | 12 | 50 | 42 | 21 | 10 | 0 | 0 | 0 | 0 | 0 | 11 | 0 | 0 | 34 | 24 |
| Nc1ncnc2c1nc(-c1ccccc1)n2-c1ccccc1 [SKF-97293] | 0 | 7 | 15 | 0 | 29 | 10 | 16 | 14 | 43 | 0 | 12 | 10 | 0 | 0 | 6 | 13 | 35 | 14 | 8 | 30 |
| Nc1ncc(-c2cccnc2)c2scc(-c3ccc4c(c3)CCN4C(=O)Cc3ccccc3)c12 [GSK683281] | 19 | 26 | 21 | 9 | 12 | 2 | 98.1 | 1 | 0 | 2 | 0 | 11 | 4 | 21 | 0 | 0 | 35 | 0 | 33 | 0 |
| COc1ccc(CNC(=O)NC2CCN(c3ccnc(Nc4ccc(F)cc4)n3)CC2)cc1 [GSK1379788] | 0 | 0 | 1 | 0 | 0 | 7 | 38 | 34 | 10 | 25 | 0 | 0 | 0 | 0 | 0 | 0 | 0 | 0 | 17 | 0 |
| COCCOCCOc1cc2ncc3c4ccc(C#N)cc4[nH]c3c2cc1OC | 11 | 9 | 6 | 23 | 11 | 25 | 56 | 34 | 0 | 0 | 9 | 6 | 2 | 0 | 0 | 36 | 0 | 16 | 0 | 17 |
| O=C(Nc1cccc(-c2nn3ccccc3c2-c2ccnc(Nc3cccc(C(F)(F)F)c3)n2)c1)c1c(F)cccc1F [GSK292658] | 0 | 0 | 2 | 0 | 5 | 0 | 25 | 80 | 0 | 90 | 0 | 0 | 0 | 0 | 0 | 9 | 0 | 0 | 3 | 0 |
| CC(C)c1nc(-c2cccc(NS(=O)(=O)c3c(F)cccc3F)c2F)c(-c2ccnc(Nc3ccc(N4CCOCC4)nc3)n2)s1 [GSK2008607] | 0 | 99.4 | 40 | 0 | 0 | 0 | 99 | 92.1 | 97.7 | 97.7 | 0 | 0 | 9 | 42 | 2 | 93.5 | 65 | 32 | 71 | 23 |
| Nc1ncc(-c2ccc3nccc(-c4ccncc4)c3c2)cc1S(=O)(=O)N1CCOCC1 [GSK1627798] | 4 | 15 | 1 | 0 | 3 | 3 | 36 | 0 | 0 | 0 | 0 | 0 | 0 | 10 | 0 | 45 | 0 | 2 | 11 | 0 |
